Source: PubChem
Compounds with a hit are over-represented: about 4% of the library has one in this group of screens.
KKLEB cytotox – counter-screen for CF NF-kB inhibitors: cytotoxicity | KKLEB CF airway cells viability, ATPlite luminescence, overnight; stronger effect = lower value; cells stimulated with P. aeruginosa culture filtrate | activity change (cytotoxicity), % at 5 µM | 0.36% of 360,000 active | AID 602141;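 active = corrected activity change at or below -50% at 5 µM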
Peg3 promoter – inhibitors of Peg3 promoter; 1.7% of 360,000 active; HeLa PEG-Prom luciferase reporter, luminescence, overnight; inhibition, % at 20 µM; AID 588405;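 active = inhibition of at least 50% at 20 µM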
HIF-2a block – HIF-2a inhibition | 786-0 RCC cells HIF-2a reporter, luciferase luminescence, overnight | inhibition, % at 18.8 µM | 0.72% of 360,000 active;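 active = inhibition of the luminescence signal of 40% or more relative to plate controls, in a single-dose primary screen at 18.75 µM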
CF NFkB inh – blocks PAF-induced NF-kB reporter in cystic fibrosis cells | inhibition, % at 5 µM | KKLEB NF-kB-GFP reporter, GFP fluorescence overnight | AID 588850 | 0.86% of 360,000 active;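 active = at least 50% inhibition at 5 µM, scaled per plate between neutral and stimulator controls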;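 also: PAF is a Pseudomonas aeruginosa culture filtrate used as stimulus; plate controls were PAF-stimulated DMSO wells for no effect and unstimulated DMSO wells for full effect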
TWEAK-Fn14 inh – blocks TWEAK-Fn14 interaction in a reporter cell assay; inhibition, % at 10 µM; 2% of 360,000 active; AID 1159606; TWEAK-stimulated Fn14 reporter cells, luciferase luminescence, 8 h; in the data active = inhibition above about 50%
TROY signal inh – TROY signaling inhibition | 0.98% of 360,000 active | inhibition, % at 10 µM | AID 1347056 | Q293 LMP1-TROYcd NF-kB luciferase reporter, 4 h;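 active = compounds whose plate-normalised and pattern-corrected inhibition of the luciferase reporter signal at the single screening dose is 50% or more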
Starred values were filed as active, the others as inactive.

Results for CC(C)(CNC(=S)NCCc1ccccc1)CNC(=S)NCCc1ccccc1 ?
KKLEB cytotox: -14; Peg3 promoter: 48; HIF-2a block: -3; CF NFkB inh: 3; TWEAK-Fn14 inh: 56*; TROY signal inh: 38

What do the screens show for `Cn1c(N=Nc2ccc(N3CCOCC3)cc2)[n+](C)c2ccccc21`?
KKLEB cytotox: -10; Peg3 promoter: -159; HIF-2a block: -43; CF NFkB inh: 10; TWEAK-Fn14 inh: 45; TROY signal inh: 70*

How did Cc1ccc(NC(=O)c2ccc(COc3ccccc3[N+](=O)[O-])o2)nc1 do in these assays?
KKLEB cytotox: -9; Peg3 promoter: -57; HIF-2a block: -121; CF NFkB inh: 19; TWEAK-Fn14 inh: 14; TROY signal inh: 9

How did O=C(Nc1nncs1)C1COc2ccccc2O1 (configuration not stated) do in these assays?
KKLEB cytotox: -3; Peg3 promoter: -20; HIF-2a block: -46; CF NFkB inh: -2; TWEAK-Fn14 inh: -3; TROY signal inh: -10

How did Cc1ccc(S(=O)(=O)N2[C@@H](c3ccccc3)C(C(=O)O)=CC[C@H]2c2ccc(Cl)c(Cl)c2)cc1 do in these assays?
KKLEB cytotox: 29; Peg3 promoter: 9; HIF-2a block: 23; CF NFkB inh: -15; TWEAK-Fn14 inh: 33; TROY signal inh: 32

How did Cc1nn(Cc2cccc(F)c2)c(C)c1NC(=O)c1ccc(COc2ccccc2Cl)cc1 do in these assays?
KKLEB cytotox: 10; Peg3 promoter: 31; HIF-2a block: -59; CF NFkB inh: -11; TWEAK-Fn14 inh: 70*; TROY signal inh: 44

How did COc1ccc(C(C[N+](=O)[O-])C2(c3ccc(OC)c(OC)c3)C(=O)c3ccccc3C2=O)cc1 (configuration not stated) do in these assays?
KKLEB cytotox: -14; Peg3 promoter: 102*; HIF-2a block: 87*; CF NFkB inh: 45; TWEAK-Fn14 inh: 45; TROY signal inh: 47

How did CCc1ccc(OCc2ccc(C(=O)O)o2)cc1 do in these assays?
KKLEB cytotox: 9; Peg3 promoter: 29; HIF-2a block: 36; CF NFkB inh: -11; TWEAK-Fn14 inh: 54*; TROY signal inh: -23

How did C/C(=N\NC(=O)CCC(=O)NCc1ccccc1)c1ccc([N+](=O)[O-])cc1 do in these assays?
KKLEB cytotox: 17; Peg3 promoter: 10; HIF-2a block: -3; CF NFkB inh: -14; TWEAK-Fn14 inh: 1; TROY signal inh: -7

Results for O=C(Oc1cccc(C(=S)N2CCOCC2)c1)c1ccccc1 ?
KKLEB cytotox: -9; Peg3 promoter: -9; HIF-2a block: 8; CF NFkB inh: -1; TWEAK-Fn14 inh: 82*; TROY signal inh: 6

How did O=C(Nc1ccccc1)c1ccc(F)c(S(=O)(=O)N2CCOCC2)c1 do in these assays?
KKLEB cytotox: -1; Peg3 promoter: 1; HIF-2a block: -16; CF NFkB inh: -5; TWEAK-Fn14 inh: 1; TROY signal inh: -5

Results for O=C(Nc1cc(Cl)ccc1Oc1ccccc1)c1cnccn1 ?
KKLEB cytotox: -15; Peg3 promoter: 6; HIF-2a block: 16; CF NFkB inh: -3; TWEAK-Fn14 inh: 88*

What do the screens show for `O=C(C1CCN(S(=O)(=O)c2cccc3cccnc23)CC1)N1CCN(c2ccc(Cl)cc2)CC1`?
KKLEB cytotox: -12; Peg3 promoter: 21; HIF-2a block: 21; CF NFkB inh: 1; TWEAK-Fn14 inh: 51*; TROY signal inh: 41

How did COc1ccc(-c2cc(C(F)(F)F)c(C#N)c(SCC(=O)Nc3nc(C)co3)n2)cc1 do in these assays?
KKLEB cytotox: -7; Peg3 promoter: 57*; HIF-2a block: -13; CF NFkB inh: -18; TWEAK-Fn14 inh: -44; TROY signal inh: 10

What do the screens show for `CC(NCc1ccccc1Cl)C(=O)Nc1ccc(S(=O)(=O)N2CCCC2)cc1` (configuration not stated)?
KKLEB cytotox: -1; Peg3 promoter: 17; HIF-2a block: 11; CF NFkB inh: 8; TWEAK-Fn14 inh: -1; TROY signal inh: -13

How did Nc1cccc(-c2nc3ccccc3[nH]2)c1 do in these assays?
KKLEB cytotox: -20; Peg3 promoter: -205; HIF-2a block: -239; CF NFkB inh: -8; TWEAK-Fn14 inh: 2; TROY signal inh: -36

How did c1ccc2c(c1)c1ccccc1n2CN1CCOCC1 do in these assays?
KKLEB cytotox: 10; Peg3 promoter: -13; HIF-2a block: -11; CF NFkB inh: 2; TWEAK-Fn14 inh: 75*
